Measurements from PubChem BioAssay (EPA / NIEHS).
Results filed as inconclusive are left out. Active and inactive are the calls of the source. How the source made its calls: active means hit-call score of the fitted dose curve at least 0.9, where 1 is the maximum; inconclusive means response in the unintended direction; inactive means score below 0.9.

Target: human Vitamin D Receptor (VDR), VDR (gene 7421) (UniProt P11473)
Assay: ATG_VDR_TRANS: Attagene TRANS-FACTORIAL HepG2 Assay for human Vitamin D Receptor (VDR) (AID 2283022)
How it was run: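 Steps: transfect HepG2 with GAL4-UAS-driven reporter constructs; dose compounds 24 h; isolate RNA, reverse-transcribe, PCR-amplify with 6-FAM-labelled primer extension and HpaI digestion; quantify fragments by capillary electrophoresis relative to DMSO.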

human Vitamin D Receptor (VDR), VDR (gene 7421), sequence (P11473 whole entry, looked up): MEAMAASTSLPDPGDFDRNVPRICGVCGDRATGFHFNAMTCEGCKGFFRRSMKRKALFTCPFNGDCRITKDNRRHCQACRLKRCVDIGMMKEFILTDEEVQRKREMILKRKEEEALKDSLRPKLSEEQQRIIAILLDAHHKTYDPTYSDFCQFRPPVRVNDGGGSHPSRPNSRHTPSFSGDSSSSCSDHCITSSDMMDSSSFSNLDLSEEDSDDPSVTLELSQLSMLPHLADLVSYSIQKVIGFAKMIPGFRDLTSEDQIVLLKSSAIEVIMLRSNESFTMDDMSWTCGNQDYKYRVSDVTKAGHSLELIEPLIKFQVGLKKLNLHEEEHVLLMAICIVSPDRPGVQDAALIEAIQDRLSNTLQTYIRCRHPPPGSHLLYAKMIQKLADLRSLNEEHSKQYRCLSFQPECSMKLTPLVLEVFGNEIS

outcome, inactive:
O=C(O)CCCC[C@@H]1SC[C@@H]2NC(=O)N[C@@H]21, Cc1cc(=O)n(-c2ccccc2)n1C, Cc1cc(C)c(C(=O)O)c(C)c1, O=S(=O)(O)c1ccc2cc(O)c(S(=O)(=O)O)cc2c1, CC(C)CC(O)Cc1ccccc1 (centres undefined), CC(C)(C)c1ccc(N)cc1, CC(C)c1ccc(C=O)cc1, O=C(O)c1cc2ccccc2nc1C(=O)O, Nc1ncn([C@@H]2O[C@H](CO)[C@@H](O)[C@H]2O)c(=O)n1, O=[N+]([O-])C1(Br)COCOC1, CC(=O)OCC(C)OC(C)=O (centres undefined), N#CCc1ccc(Cl)cc1Cl, CC(C)COC(=O)C=Cc1ccccc1, NCCCN1CCN(CCCN)CC1, C=CCCCCCCCCC(=O)OCCCC, NC(CO)(CO)CO, O=C(C(Cl)Cl)N1CCOC12CCCCC2, Cc1ccc2oc(=O)ccc2c1, C=C(C)C(=O)OCCO, CC=CC(=O)N(CC)c1ccccc1C, CCCCCCCCCCC=CC#N, C1=CCCC1, O=S1(=O)OC(c2ccc(O)cc2)(c2ccc(O)cc2)c2ccccc21, COCCOCCOCCOCCOC, CCCCCCCC/C=C\CCCCCCCC(=O)OCCO, CCCNC(=O)NS(=O)(=O)c1ccc(Cl)cc1, C=CC(C)(C)C, CCCCCCCOC(=O)CCC, CC(=O)OCc1ccco1, CC(=O)OC(C)C, CN(C)CCCN(C)C, c1ccc(CNCc2ccccc2)cc1, C[Si](C)(CCCN)O[Si](C)(C)CCCN, c1cc(C(c2ccc(OCC3CO3)cc2)C(c2ccc(OCC3CO3)cc2)c2ccc(OCC3CO3)cc2)ccc1OCC1CO1 (centres undefined)
